Values joined by “and” are separate entries in the source; they are usually repeats but may differ in a detail not shown here. Equal values may be shown once. Active and inactive are the calls of the source.
Experiments:
Albumin (Bos taurus) = Albumin (Bos taurus) (UniProt P02769); test: bovine serum albumin binders on microarray, profiling panel, artefact control for SMM control protein annotation, biochemical, small-molecule microarray, Alexa647 label, 635/667 nm fluorescence (AID 1118); conditions: BSA-A647 binding, fluorescence 635 nm, higher = more signal;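 further: score merges 667 nm emission intensity and signal-to-noise per printed compound spot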
[1] = small-molecule microarray binders of probe aXIP, primary screen, biochemical, NeuroSMM set, 635/667 nm fluorescence (AID 1119); conditions: higher = more signal, called active from +8 up or from −8 down;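 further: probe is the protein aXip251-270 applied at 1 µg/mL to compound-printed slides; binding of probe to printed compounds measured as 667 nm fluorescence plus signal to noise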
[2] = small-molecule binders of probe aNOTCH3, primary screen, biochemical, small-molecule microarray, 635/667 nm fluorescence (AID 1120); conditions: higher = more signal;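 further: probe is a biotin-tagged antibody raised against NOTCH3 rather than NOTCH3 protein; score merges spot fluorescence near 667 nm with spot signal to noise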
[3] = small-molecule binders of probe aNOTCH2, primary screen, biochemical, small-molecule microarray, 635/667 nm fluorescence (AID 1121); conditions: higher = more signal;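 further: score merges feature fluorescence read at 667 nm with its signal to noise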
[4] = target: Carbonic anhydrase 2 (Homo sapiens) (UniProt P00918); test: CAII small-molecule binders, profiling panel, biochemical, small-molecule microarray, Alexa647-labelled CAII (AID 1122); conditions: CAII-A647 binding fluorescence, higher = more signal
[5] = COS7 lysate on small-molecule microarray, probe aHis, 635 nm (AID 1123); conditions: COS7 cell lysate, fluorescence, higher = more signal;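 further: z-score combines 667nm fluorescence intensity with signal-to-noise per printed compound spot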
[6] = compound binding in COS7 lysate, probe aLAP1, primary screen, cell lysate, small-molecule microarray (AID 1124); conditions: probe aLAP1, fluorescence, higher = more signal;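 further: lysate comes from COS7 cells expressing LAP1 and is applied at 0.3 µg/mL; score merges spot fluorescence near 667 nm with signal-to-noise over triplicate slides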
Sam68 (KHDRBS1) = test: Sam68 small-molecule binders, primary screen, biochemical, small-molecule microarray, 635 nm fluorescence (AID 1125); conditions: small-molecule microarray binding, higher = more signal;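 further: score merges 667 nm channel intensity with signal to noise over triplicate slides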
[7] = tested on: Chordin-like protein 2 (CHRDL2); test: CHRDL2 small-molecule binders, primary screen, biochemical, small-molecule microarray, 635 nm fluorescence (AID 1126); conditions: small-molecule microarray binding, fluorescence 635 nm; higher = more signal;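 further: printed compound slides probed with Chrdl2 protein at 4 µg/mL for 1 h at 4 C; score merges 667 nm emission intensity with signal to noise over three replicate slides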
[8] = target: Concanavalin-A (Canavalia ensiformis) (UniProt P02866); test: ConA small-molecule binders, primary screen, artefact control for SMM control protein annotation, biochemical, small-molecule microarray, Alexa647 label, 635 nm (AID 1127); conditions: ConA-A647 binding fluorescence, higher = more signal;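 further: z combines 667 nm emission intensity with signal-to-noise across three replicate slides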
Concanavalin-A (Canavalia ensiformis), sequence (P02866 whole entry, looked up): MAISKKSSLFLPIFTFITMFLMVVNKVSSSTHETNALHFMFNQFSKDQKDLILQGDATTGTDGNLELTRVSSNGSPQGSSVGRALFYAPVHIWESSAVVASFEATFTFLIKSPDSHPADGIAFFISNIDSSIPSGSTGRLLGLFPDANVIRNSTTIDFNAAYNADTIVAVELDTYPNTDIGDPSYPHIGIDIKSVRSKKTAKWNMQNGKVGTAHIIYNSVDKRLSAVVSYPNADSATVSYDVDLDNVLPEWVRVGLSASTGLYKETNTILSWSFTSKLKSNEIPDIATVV

Albumin (Bos taurus), sequence (P02769 whole entry, looked up): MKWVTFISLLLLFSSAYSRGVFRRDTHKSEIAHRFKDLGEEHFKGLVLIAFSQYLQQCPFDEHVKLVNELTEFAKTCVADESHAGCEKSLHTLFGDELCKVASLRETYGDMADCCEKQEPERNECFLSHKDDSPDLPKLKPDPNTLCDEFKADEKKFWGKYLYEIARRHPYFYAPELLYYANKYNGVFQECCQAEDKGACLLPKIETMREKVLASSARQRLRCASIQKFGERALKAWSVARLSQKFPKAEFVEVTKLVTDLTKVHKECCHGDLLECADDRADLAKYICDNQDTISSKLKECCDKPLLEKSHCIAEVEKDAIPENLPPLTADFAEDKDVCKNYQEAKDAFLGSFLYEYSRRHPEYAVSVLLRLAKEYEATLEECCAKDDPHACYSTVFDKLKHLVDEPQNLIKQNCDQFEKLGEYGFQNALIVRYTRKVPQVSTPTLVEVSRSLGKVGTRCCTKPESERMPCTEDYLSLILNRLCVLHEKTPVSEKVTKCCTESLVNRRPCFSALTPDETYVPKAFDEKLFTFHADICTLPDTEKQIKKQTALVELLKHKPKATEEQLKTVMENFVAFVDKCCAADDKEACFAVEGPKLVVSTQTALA

Row | SMILES | composite z-score (Albumin (Bos taurus)) | composite Z-score [1] | composite z-score [2] | composite z-score [3] | composite z-score [4] | composite z-score [5] | composite z-score [6] | composite z-score (Sam68 (KHDRBS1)) | composite z-score [7] | composite z-score [8]
1 | COC(=O)C1=C(C)N(Cc2ccccc2)[C@]23O[C@](C(=O)OC)(C(=O)N2[C@@H]1c1ccccc1)[C@@H](c1ccccc1)[C@@H]3C(=O)c1ccccc1 | 0.711 and -0.334 | -0.0461 (inactive) and 0.0162 (inactive) | -0.0111 and -0.0048 | -0.119 and -0.0974 | 0.179 and 0.178 | 0.49 and 0.258 | 0.315 and -0.144 | 0.661 and -0.776 | 0.189 and 0.843 | 0.675 and 0.142
2 | C[N+](C)(C)CCCCCCNC(=O)[C@H]1C[C@H]2C(=O)N[C@@H](CCCC[N+](C)(C)C)C(=O)N2[C@H]1c1ccc(O)cc1 | -1.56 and 0.119 | -0.232 (inactive) and 0.577 (inactive) | -0.0359 and -0.0947 | -0.136 and -0.0651 | 0.142 and 0.718 | 0.186 and 0.951 | -0.149 and -0.179 | 0.0061 and 0.117 | 0.823 and 0.178 | -0.341 and -0.163
3 | C=CCN(CCCCC)C(=O)C(c1cccs1)N(C(=O)/C=C\C(=O)O)c1ccc(CCO)cc1 (stereo not given) | 0.516 and -0.0786 | 0.598 (inactive) and -0.378 (inactive) | -0.499 and -0.508 | -0.183 and -0.0859 | 0.821 and 0.562 | 0.455 and -0.0142 | 0.411 and 0.0933 | -0.815 and -0.524 | -0.96 and -1.97 | -0.222 and -0.806
4 | CO[C@@H]1COC(=O)[C@H](Cc2ccccc2)NC(=O)CC=C[C@@H](C)[C@H](OC)COC(=O)[C@@H](C)NC(=O)CC=C[C@H]1C | -1.24 and 0.871 | -0.17 (inactive) and -0.452 (inactive) | 0.0522 and -0.023 | -0.173 and -0.214 | -0.0035 and 0.27 | -0.0816 and -0.0434 | -0.502 and 0.07 | 1.09 and 0.672 | 1.03 and 1.43 | -0.85 and -0.233
5 | CO[C@H]1COC(=O)CC=C[C@@H](C)COC(=O)[C@H](CCSC)NC(=O)CC=C[C@@H]1C | -1.57 and -1.06 | 2.77 (inactive) and 1.61 (inactive) | 0.0311 and -0.0043 | -0.0942 and -0.0241 | -0.407 and -0.489 | -0.335 and -0.552 | 0.383 and -1.41 | 0.982 and 1.31 | 1.54 and 1.65 | -0.773 and -2.15
6 | C=C[C@@H](C)[C@@H](O)c1ccc(O)c2ccccc12 | -0.154 and -0.436 | -0.014 (inactive) and 0.196 (inactive) | -0.413 and -0.52 | -0.232 and -0.193 | 0.0119 and 0.72 | -0.024 and 0.351 | -0.237 and -0.0579 | -0.785 and -0.587 | -0.0684 and 0.351 | -0.419 and -0.81
7 | C[N+](C)(C)CCCCNC(=O)[C@H]1C[C@H]2C(=O)N[C@@H](CCCC[N+](C)(C)C)C(=O)N2[C@H]1c1ccc(O)cc1 | -0.839 and -1.32 | 0.472 (inactive) and 2.29 (inactive) | -0.0947 and 0.0311 | -0.14 and -0.108 | 0.257 and 0.0659 | 0.385 and 0.233 | -0.126 and -0.102 | 1.32 and 0.681 | 1.5 and 1.48 | 1.16 and -0.33
8 | CC(C)C(=O)N[C@@H]1CCCN1C(=O)C=Cc1ccccc1 | -0.0317 | 1.05 (inactive) | 0.0271 | -0.14 | -0.0483 | 0.251 | -0.086 | 0.806 | 0.933 | 0.315
9 | CC(C)N1CC=CC23O[C@@H]4C=CCCOC(=O)C4[C@H]2C(=O)N(C(C)CO)[C@@H]3C1=O (stereo not given in full) | -0.579 and 0.131 | 0.238 (inactive) and 0.848 (inactive) | -0.222 and -0.215 | 0.502 and -0.221 | 0.958 and 0.808 | 1.24 and -0.13 | 0.866 and -0.361 | 0.967 and -0.516 | -2.61 and -1.23 | 0.0938 and -1.42
10 | COC(=O)C1=C(C)N(Cc2ccccc2)[C@]23O[C@](C(=O)OC)(C(=O)N2[C@@H]1c1ccccc1)[C@H]1CCCC(=O)[C@H]13 | -0.0265 and -0.0851 | -0.138 (inactive) and -0.0964 (inactive) | 0.19 and -0.136 | -0.0116 and -0.0649 | 0.311 and -0.0597 | 0.685 and -0.0027 | 0.26 and -0.0668 | 0.174 and 0.227 | 0.228 and 0.551 | 1 and 0.279
11 | C[C@@H](c1ccccc1)N1C(=O)[C@H]2[C@H]3[C@H](O)[C@H](O)CC(=O)[C@@H]3CC[C@H]2C1=O | 0.294 | 0.28 (inactive) | -0.0345 | -0.0843 | 0.149 | 0.438 | 0.727 | 0.661 | 0.433 | 0.583
12 | C=CCN(C(=O)C(c1cccs1)N(C(=O)/C=C\C(=O)O)C(C)(C)CO)c1ccc(OC)cc1 (stereo not given) | -0.427 and -0.637 | -0.431 (inactive) and -0.215 (inactive) | -0.298 and -0.219 | -0.143 and -0.133 | 0.937 and 0.938 | 1.72 and 0.0237 | 0.92 and 1.17 | -0.294 and -0.786 | -1.74 and -0.727 | -0.692 and -0.93
13 | C[C@@H]1CN2[C@@H](CC[C@@H](C)[C@@H]2c2ccc(Br)cc2)C(=O)O1 | -0.66 and 0.877 | -0.139 (inactive) and 0.204 (inactive) | 0.0357 and -0.0363 | -0.0515 and -0.221 | -0.366 and -0.303 | -0.513 and 0.437 | 0.39 and 0.146 | -1.57 and 0.0639 | 0.261 and 0.559 | -0.0782 and -0.252
14 | COC(=O)[C@@]1(Cc2ccc(F)cc2)[C@H]2c3cc(C(=O)N4CCCC4)n(Cc4c(CO)[nH]cc(C)c4=O)c3C[C@H]2CN1C(=O)c1ccccc1 | 1.07 and 0.247 | 0.418 (inactive) and 0.724 (inactive) | 1.28 and 0.355 | 0.908 and 0.11 | 0.439 and 0.769 | 2.88 and 2.95 | 0.614 and 0.478 | -0.201 and 0.623 | -0.114 and -0.367 | 0.196 and 0.0402
